IDE inh – cellular human IDE inhibition; HEK cells, FAbetaB cleavage, fluorescence polarization; inhibition, % at 5.59 µM; actives 0.41% (n = 320,000); P14735;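 active means percent inhibition above the average of all tested compounds plus 3 SD, set per screening campaign, cut at about 16% in these data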;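 further: IDE supplied by intact live HEK cells; FP after avidin binding of uncleaved biotin substrate so inhibition keeps polarization high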
Target sequence (P14735 whole entry, looked up): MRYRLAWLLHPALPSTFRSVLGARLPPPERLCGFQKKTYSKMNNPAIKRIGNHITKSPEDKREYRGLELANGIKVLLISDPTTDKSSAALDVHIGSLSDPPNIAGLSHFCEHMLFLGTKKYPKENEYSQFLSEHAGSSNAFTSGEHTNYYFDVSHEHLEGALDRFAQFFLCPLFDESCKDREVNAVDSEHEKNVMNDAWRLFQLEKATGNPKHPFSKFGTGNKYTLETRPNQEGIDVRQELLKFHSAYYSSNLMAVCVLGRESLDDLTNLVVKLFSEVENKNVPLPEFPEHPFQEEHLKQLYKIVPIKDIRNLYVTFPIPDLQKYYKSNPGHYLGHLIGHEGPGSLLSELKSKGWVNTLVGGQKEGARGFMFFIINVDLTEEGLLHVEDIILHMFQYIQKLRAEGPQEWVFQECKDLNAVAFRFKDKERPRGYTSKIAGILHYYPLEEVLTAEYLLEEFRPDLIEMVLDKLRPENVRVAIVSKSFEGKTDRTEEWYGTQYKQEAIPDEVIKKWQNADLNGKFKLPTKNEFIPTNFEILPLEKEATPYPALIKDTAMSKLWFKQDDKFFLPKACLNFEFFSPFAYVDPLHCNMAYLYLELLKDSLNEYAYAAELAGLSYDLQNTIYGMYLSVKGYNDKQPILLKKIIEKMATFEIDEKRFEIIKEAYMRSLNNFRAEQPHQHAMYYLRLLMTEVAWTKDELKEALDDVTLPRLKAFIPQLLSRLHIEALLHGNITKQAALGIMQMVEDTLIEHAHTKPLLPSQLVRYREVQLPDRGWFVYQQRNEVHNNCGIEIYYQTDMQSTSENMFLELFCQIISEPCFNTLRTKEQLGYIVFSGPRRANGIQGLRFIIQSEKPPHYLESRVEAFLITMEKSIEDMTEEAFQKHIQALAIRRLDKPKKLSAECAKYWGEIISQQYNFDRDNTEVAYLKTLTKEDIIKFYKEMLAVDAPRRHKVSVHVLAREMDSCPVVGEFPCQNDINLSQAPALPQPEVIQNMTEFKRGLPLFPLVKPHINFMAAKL
TLR4 MyD88 comp – blocks binding of human TLR4 to MyD88; actives 0.18% (n = 200,000); O00206+Q99836; inhibition, % at 8.4 µM; AID 861; HeLa CL3-4 TLR4/MyD88 BLA complementation, FRET ratio; in the data active means inhibition above about 25%
NOD2 RIPK2 PPI – blocks binding of human NOD2 to RIPK2; O43353; CHO BLA complementation NOD2-RIPK2, CCF4 ratio; inhibition, % at 4.98 µM; actives 0.38% (n = 360,000); AID 624267; in the data active means inhibition above about 21%
TLR9-MyD88 inh – blocks human TLR9 binding to MyD88 | Q9NR96+Q99836 | CHO BLA complementation TLR9-MyD88, CCF4 FRET ratio | actives 0.21% (n = 340,000) | inhibition, % at 4.98 µM;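 active means inhibition above the mean over all tested compounds plus 3 SD, cut at about 21% in these data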
IDE act – IDE (human) activation, cell-based; AID 493087; activation, % at 5.96 µM; P14735; actives 0.073% (n = 340,000); HEK cells, FAbeta-B cleavage, fluorescence polarization; 0% vehicle, 100% cell-free pure enzyme wells;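 active means activation above the mean of all tested compounds plus 3 SD, set per screening campaign, cut at about 17% in these data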
IDE cell inh cf – confirmation of human insulin-degrading enzyme inhibitors in cells; AID 435028; shares compounds with IDE inh; actives 51% (n = 1,200); HEK cells, FAbetaB cleavage, fluorescence polarization; inhibition, % at 5.59 µM;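 active means mean inhibition across triplicate wells above the cutoff set by the earlier primary insulin-degrading enzyme screen, cut at about 16% in these data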
HEK293 tox – kills HEK cells in IDE inhibitor counter-screen | shares compounds with IDE inh | HEK293 cytotoxicity, ATP luminescence | inhibition, % at 5.59 µM | actives 28% (n = 1,200); in the data active means inhibition above about 22%
A number is an active result; 0 = inactive; - = not tested or not shown. Compounds with a hit are over-represented: about 0.87% of the library has one in this group of screens.

SMILES	IDE inh	TLR4 MyD88 comp	NOD2 RIPK2 PPI	TLR9-MyD88 inh	IDE act	IDE cell inh cf	HEK293 tox
CCOC(=O)/C(C#N)=C/C=C1/C=CC=CN1C	0	-	0	0	0	-	-
CCOc1ccccc1C=NNC(=O)CCCCC(=O)NN=Cc1ccccc1OCC	-	-	0	0	0	-	-
CC(C)c1ccc(/C=C2\Oc3c(ccc(O)c3CN3CCN(C)CC3)C2=O)cc1	0	0	0	0	0	-	-
C=CCn1c(C)c(/C=C/c2cc[n+](C)cc2)c2ccccc21	87.0	-	0	0	0	97.3	78.1
CCOC(=O)C1C(=O)C=C(/C=C/c2ccc(N(C)C)cc2)CC1c1ccccc1 (configuration not stated)	40	0	0	0	0	129	24
CC(=O)Nc1cccc(OCCCNC(=O)c2cccc3ccccc23)c1	0	-	0	-	-	-	-
COc1ccc(CNC(=O)N2CCN(c3cccc(C)c3C)CC2)cc1OC	17.5	-	0	0	0	0	0
Nc1cccc(N2C(=O)c3cccc4c(N)ccc(c34)C2=O)c1	0	-	0	0	0	-	-
O=C(C1CCCCC1)N1CCN(c2ccnc3cc(Cl)ccc23)CC1	23.8	-	0	0	0	23.0	42.4
Cn1c(CN2CCOCC2)nnc1SCC(=O)NCCc1ccccc1	21	0	0	0	0	0	0
O=C1/C(=C\c2ccc(O)cc2)SC(=S)N1Cc1ccccc1	77	-	0	0	0	137	0
O=C(O)c1ccccc1N/N=C/c1c(Sc2nnnn2-c2ccccc2)nc2ccccn2c1=O	69	-	0	0	0	43	0
Cc1ccc(-c2cc(C(=O)NC3CCCCC3)no2)cc1	0	-	0	0	0	-	-
CCc1cc(C(=O)OCC(=O)N2CCC(c3ccccc3)=N2)sc1C	0	-	0	0	0	-	-
Nc1ccc2c3c(cccc13)CC2	42.6	0	0	0	0	0	0
O=C(Nc1ccccc1Cl)N1CCCN(c2nc(-c3ccccc3)ns2)CC1	21	-	0	0	0	0	31
C#CCN(C[C@@H]1[C@@H](OC(=O)NCc2ccccc2F)[C@@H](OC(=O)NCc2ccccc2F)Cn2c(=O)n(CCCCCC)c(=O)n21)S(=O)(=O)c1ccc(C)cc1	-	-	0	0	-	-	-
O=C(NCc1ccc(F)cc1)C1CCCN1S(=O)(=O)c1ccccc1C(F)(F)F (configuration not stated)	0	-	0	0	0	-	-
CSC1=NSC2=NC(=O)/C(=C/c3coc4ccccc4c3=O)C(=N)N12	71.5	0	0	0	0	45.0	0
CCOc1ccc2[nH]c3c(NCCc4ccc(OC)c(OC)c4)ncnc3c2c1	17.4	-	0	0	0	0	40.9
CNS(=O)(=O)c1cccc(C(=O)NCC(c2ccco2)N(C)C)c1 (configuration not stated)	0	-	0	0	0	-	-
CC[C@@]1(C(=O)OC)N[C@H](CN(C)S(=O)(=O)c2ccc(F)cc2)[C@@H]2C(=O)N(C)C(=O)[C@@H]21	0	-	0	0	0	-	-
O=C(COC(=O)c1c2c(nc3ccccc13)/C(=C\c1cccs1)CCC2)Nc1ccccc1	0	0	0	0	0	-	-
COc1ccccc1C(=O)NC(=O)COC(=O)c1nc2nc(C)cc(C)n2n1	0	-	0	0	0	-	-
CSc1ccc(/C=C2\C(=N)N3N=C(CC(=O)N4CCCCC4)SC3=NC2=O)cc1	0	-	0	0	0	-	-
SMILES	IDE inh	TLR4 MyD88 comp	NOD2 RIPK2 PPI	TLR9-MyD88 inh	IDE act	IDE cell inh cf	HEK293 tox
O=c1cc(N=Nc2ccc(Cl)cc2)[nH]c(=O)[nH]1	0	-	0	0	0	-	-
COc1cc2nc(SCc3ccc(F)cc3)n(Cc3cccs3)c(=N)c2cc1OC	0	0	0	0	0	-	-
O=C1/C(=C/c2ccc(O)cc2)SC(=S)N1CC1CCCO1 (configuration not stated)	87	-	0	0	0	167	0
CCn1cc(/C=C/c2cc[n+](C)cc2)c2ccccc21	52.5	-	0	0	0	83.3	78.9
COc1ccc2c(=O)c(Oc3ccc(C(=O)O)cc3)c(C(F)(F)F)oc2c1	18	0	0	0	0	0	0
CCN(CC)C(=O)Cn1cc(C(=O)C(=O)N2CCN(Cc3ccc4c(c3)OCO4)CC2)c2ccccc21	0	-	0	0	0	-	-
CC(=O)N1CC[n+]2c(-c3ccc(Cl)cc3)csc21	22.5	0	0	0	0	0	0
COc1ccc(Nc2nc(-c3sc(C)nc3C)cs2)c(OC)c1	21	-	0	0	0	0	62
O=C1c2ccccc2C(=O)C1(CO)c1ccc(OC(F)F)cc1	0	-	0	0	0	-	-
C=CCn1c(=O)/c(=C/c2ccc(O)cc2)s/c1=C(/C#N)c1nnc2n1CCCCC2	102	0	0	0	0	88	0
Cc1ccc(C)c(NS(=O)(=O)c2ccc(-c3cnc(C4CC4)o3)cc2)c1	0	-	0	0	0	-	-
O=C(COc1ncnc2sccc12)Nc1cccc(S(=O)(=O)N2CCOCC2)c1	0	-	0	0	0	-	-
COc1cccc(/C=N/n2c(SC)nnc2-c2ccccc2)c1O	25.1	0	0	0	0	39.5	27.3
O=C(O)C1CC=C(Cl)CC1C(=O)NC1CCCCC1 (configuration not stated)	0	-	0	0	0	-	-
CS(=O)(=O)c1ccc(C(=O)NCC2(N3CCCCC3)CCCCC2)cc1	16	0	0	0	0	0	0
Cc1ccccc1OCCN(C#N)c1nc(N(C)C)nc(N(C)C)n1	0	0	0	0	0	-	-
CCS(=O)(=O)c1nn2c(N)c(/C=C3/C=CC(=O)C(OC)=C3)c(=O)nc2s1	23.6	0	0	0	0	157.3	0
OCC[n+]1ccc(/C=C/c2c[nH]c3ccccc23)cc1	24	0	0	0	0	39	57
O=C(N/N=C/c1c(O)ccc2ccccc12)c1ccc(Br)o1	99.1	-	0	0	0	141.5	101.8
O=c1c2cc(F)ccc2sn1-c1ccc(F)cc1	34.8	-	0	0	0	18.3	42.1
O=C(Nc1cccc(-n2cnnn2)c1)c1cccc(Cl)c1	18.3	-	0	0	0	0	0
CCOC(=O)C1(Cc2ccccc2C)CCCN(C(=O)CCc2cccnc2)C1 (configuration not stated)	0	0	0	0	0	-	-
O=C1/C(=C/c2ccc(O)c(O)c2)Oc2cc(O)ccc21	34	-	0	0	0	75	0
Cc1[nH]c(=O)[nH]c(=S)c1C(=O)Nc1ccc(Cl)c(Cl)c1	26	-	0	0	0	0	0
CCOC(=O)N1CCN(S(=O)(=O)N2CCCC(C(=O)NC(C)c3ccccc3)C2)CC1 (configuration not stated)	18	-	0	0	0	0	0
COc1ccc(-c2cc3ccc(OCC(C)=O)cc3oc2=O)cc1	0	-	0	0	0	-	-
COc1ccc(-c2noc(CNS(=O)(=O)c3ccc(NC(C)=O)cc3)n2)cc1OC	0	-	0	0	0	-	-
CCOCCCNc1ncnc2c1[nH]c1ccccc12	21.2	0	0	0	0	0	37.6
